CYP2C9 inh: blocks human cytochrome P450 2C9; CYP2C9 Supersomes, luciferin-H conversion, luminescence; inhibition, % at 5 µM; 96,000 compounds, 20% hits;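 active means blocking of liver enzyme CYP2C9 beyond about 50% at 5 µM, limit read from the data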
CYP2C9 activ: increases human cytochrome P450 2C9 activity; P11712; recombinant CYP2C9, luciferin-H conversion, luminescence; stronger effect = higher value; factor 1 = untreated enzyme, 0 = blocked; activation factor at 5 µM; 96,000 compounds, 1.4% hits;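 active means activation factor of 2 or more for CYP2C9 at a 5 µM dose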
CYP2C19 inhib: inhibitors of human CYP2C19; P33261; CYP2C19 Supersomes, luciferin-H EGE luminescence, 30 min; AID 778; inhibition, % at 5 µM; 96,000 compounds, 21% hits;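 active means CYP2C19 inhibition above a set limit at 5 µM in the primary screen, cut at about 50% in these data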
Target sequence (P33261 whole entry, looked up): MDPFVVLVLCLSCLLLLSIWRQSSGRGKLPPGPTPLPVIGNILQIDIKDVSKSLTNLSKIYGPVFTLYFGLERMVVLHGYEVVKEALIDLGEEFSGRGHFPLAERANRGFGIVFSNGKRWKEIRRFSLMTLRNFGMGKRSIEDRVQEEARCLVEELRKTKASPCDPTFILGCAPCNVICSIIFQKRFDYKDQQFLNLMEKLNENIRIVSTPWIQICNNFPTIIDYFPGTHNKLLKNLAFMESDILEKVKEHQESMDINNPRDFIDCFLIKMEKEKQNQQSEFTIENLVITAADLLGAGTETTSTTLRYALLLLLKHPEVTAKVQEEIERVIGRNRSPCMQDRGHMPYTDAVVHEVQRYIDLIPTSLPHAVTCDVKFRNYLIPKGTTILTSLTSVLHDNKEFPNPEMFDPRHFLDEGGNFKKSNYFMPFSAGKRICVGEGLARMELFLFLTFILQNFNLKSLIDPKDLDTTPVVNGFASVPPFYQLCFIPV
PLAP activator: activators of human placental alkaline phosphatase. P05187. purified PLAP enzyme, luminescent substrate read-out; stronger effect = higher value. activation fold at 20 µM. 96,000 compounds, 1.2% hits; in the data active means activation fold above about 2
CYP2C19 act: increases human CYP2C19 enzyme activity; P33261; recombinant CYP2C19, luciferin-H EGE luminescence; stronger effect = higher value; 0 = fully inhibited enzyme, 1 = untreated enzyme; activation factor at 5 µM; 96,000 tested, under 10 active; AID 1025;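 active means activation factor of at least 2 at 5 µM in the primary screen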
Each line names hits and unclear results; the compound was inactive in the other large screens. The list is not random: actives were taken first. Their share in the collection is about 31%.

COc1ccc(S(=O)(=O)N(C)c2ccc(C(=O)NCC3CCCO3)cc2)cc1 (stereo not drawn)	CYP2C9 inh 52.7
CCOC(=O)C(CC)(CC)C(=O)/C=C/c1ccc(Br)cc1	none
CS(=O)(=O)N(CC(=O)NCC1CCCO1)c1ccc(F)c(Cl)c1 (stereo not drawn)	CYP2C19 inhib 60
O=C(CSCc1ccccc1Cl)NN=C1CCCCCC1	CYP2C19 inhib 63
O=C(c1ccccc1Nc1ccc(SC(F)F)cc1)N1CCCCCC1	CYP2C9 inh 60, CYP2C19 inhib 84
O=C(O)c1ccc(-n2c(-c3ccc(Br)cc3)n[nH]c2=S)cc1	none
O=C(CCCCCn1c(=O)[nH]c2ccsc2c1=O)NCc1ccc(F)cc1	CYP2C9 inh 88
CCCc1cc(C(=O)N2CCN(C(c3ccccc3)c3ccccc3)CC2)no1	CYP2C9 inh 83
N#Cc1c(NC(=O)c2ccncc2)sc2c1CCC2	CYP2C9 inh 53, CYP2C19 inhib 73
Cc1cc2nnc(SCCCCN3C(=O)c4ccccc4C3=O)n2c2ccccc12	CYP2C9 activ 2.9
O=C(NCCN1Cc2ccccc2C1=O)c1cccs1	CYP2C19 inhib 77
COc1ccc2c(c1OC)C(=O)OC2CC(=O)c1ccc2c(c1)OCO2 (stereo not drawn)	CYP2C19 inhib 55.7
CCN1C(=O)C(Cc2nc3ccccc3c(=O)n2-c2ccccc2)c2ccccc21 (stereo not drawn)	none
CC(C)(C)c1ccc(OCc2ccc(C(=O)N/N=C/c3ccc([N+](=O)[O-])cc3)o2)cc1	none
CN(CCNS(=O)(=O)c1ccc2c(c1)oc(=O)n2C)Cc1ccccc1	none
CCC(=O)N1CCc2cc(S(=O)(=O)NCCCN3CCN(Cc4ccccc4)CC3)ccc21	PLAP activator 2
CCOC(=O)N/C(N)=N/c1nc2ccccc2s1	none
C/C(NC(=O)c1cccs1)=C1\C(=O)C[C@@H]2[C@H]1C2(C)C	none
CSc1nc(N)nc(-c2cccs2)c1C#N	CYP2C9 inh 57.7, CYP2C19 inhib 78.0
O=C(CCNS(=O)(=O)c1ccccc1F)NCc1ccc2c(c1)OCO2	CYP2C19 inhib 70
COc1ccccc1NC(=S)NNC(=O)c1nn(C)cc1Cl	CYP2C19 inhib 57
CC(=O)c1cccc(NC(=O)c2ccc(N(Cc3ccc(C)cc3)S(C)(=O)=O)cc2)c1	CYP2C9 inh 85.4, CYP2C19 inhib 85.2
O=c1cc(-c2ccccc2)nc(SCc2ccc(Cl)cc2)[nH]1	CYP2C19 inhib 54
Cc1cc(S(=O)(=O)N2CC(=O)N(CCc3ccccc3)C(=O)C2)ccc1F	none
COc1cccc2c(=O)n(CC(=O)Nc3ccc(F)cc3)ccc12	none
Cc1nnc(N(Cc2ccco2)C(=O)c2cccc(C#N)c2)s1	none
COc1ccc(-c2noc(CCC(=O)Nc3cc(Cl)c(OC)cc3OC)n2)cc1	CYP2C9 inh 54, CYP2C19 inhib 82
N=c1oc2ccccc2cc1-c1nc2ccccc2c(=O)[nH]1	none
Cc1nn(-c2ccccc2)c(C)c1C(=O)OCC(=O)N1c2ccccc2NC(=O)C1(C)C	none
CCOC(=O)CC1=C(C#N)C(c2cccnc2)C(C(=O)OCC)=C(N)O1 (stereo not drawn)	CYP2C9 inh 75, CYP2C19 inhib 73
O=C(NCc1cccs1)C1CCCN(c2ncccn2)C1 (stereo not drawn)	CYP2C19 inhib 52.8
Cc1c(NS(=O)(=O)c2ccc3c(c2)c(=O)n(C)c(=O)n3C)c(=O)n(-c2ccccc2)n1C	none
Cc1nnc(C)c2c(C)n(C(c3ccccc3)c3ccccc3)c(C)c12	CYP2C9 inh 56
COc1ccc(OCC(=O)Nc2cccc3cccnc23)cc1	CYP2C19 inhib 97
NC(=O)C1CCN(C(=O)CSc2nc3c(c(-c4ccccc4)n2)CCCC3)CC1	CYP2C9 inh 73
Nc1ccc(CCS(N)(=O)=O)cc1	none
C=CCN=C(NC#N)SCC(=O)NC(C)(C)C	none
Cc1ccc(C)c(S(=O)(=O)NC(CCC(N)=O)C(=O)O)c1 (stereo not drawn)	none
C#CCSc1nnc(-c2ccccc2)c(=O)[nH]1	CYP2C9 inh 56
Cc1cc(C)c(COCc2cc(/C=N/O)c(C)cc2C)cc1/C=N/O	none
COc1ccccc1NC(=O)CN(c1ccc(C)cc1)S(=O)(=O)c1c(C)n[nH]c1C	CYP2C9 inh 96, CYP2C19 inhib 70
CC(NC(=O)c1ccccc1NC(=O)CSc1nnnn1C)c1ccccc1 (stereo not drawn)	CYP2C9 inh 62.0
O=C(NC1CCN(Cc2ccccc2)CC1)C1CCN(S(=O)(=O)c2cccc3nsnc23)CC1	none
CCOc1cccc(SCc2noc(C(=O)NCC3CCCO3)c2C(=O)O)c1 (stereo not drawn)	CYP2C9 inh 50, CYP2C19 inhib 54
Cc1ncsc1CCSc1nc2ccccc2c(=O)n1C	CYP2C9 inh 68, CYP2C19 inhib 77
O=C(O)C1CSCN1S(=O)(=O)c1cccc2nsnc12 (stereo not drawn)	none
O=C(NC1CCCCCC1)C1CCN(S(=O)(=O)c2cccc3cccnc23)CC1	CYP2C9 activ 3.9
CCc1sc(-c2c(C#N)c(N)nc3c2CCCCCC3)cc1[N+](=O)[O-]	none
CCOC(=O)c1ccccc1NC(=O)c1ccccc1NS(C)(=O)=O	CYP2C9 inh 74.0, CYP2C19 inhib 55.2
Cc1cc(C)c2cc3c(N)c(C(=O)N4CCc5ccccc5C4)sc3nc2c1	none
Cc1c(Cl)cnc(NC(=O)COC(=O)C(NC(=O)c2ccco2)C(C)C)c1Cl (stereo not drawn)	CYP2C19 inhib 77
Cc1ccc(S(=O)(=O)C2(C(=O)Nc3nccs3)CC2)cc1	none
CCCc1cc(C(=O)NCc2ccccc2)no1	CYP2C19 inhib 58
Cc1cc(Nc2ccccc2)n(-c2cccc(Cl)c2)n1	CYP2C9 inh 77.7, CYP2C19 inhib 79.6
CCC1CCCCN1CCCNC(=O)c1cn(CC(C)C)c(=O)c2cc(OC)c(OC)cc12 (stereo not drawn)	PLAP activator 2
Cc1cc(-c2c(C)[nH]n(-c3ccccc3)c2=O)n(-c2ccccc2)n1	CYP2C9 inh 81
O=C1CC(NCc2ccc3c(c2)OCO3)C(=O)N1Cc1ccc2c(c1)OCO2 (stereo not drawn)	none
C=CCn1c(SCC(=O)c2cc(C)n(CCOC)c2C)nc2sc(C)c(C)c2c1=O	none
CCN(CC)C(=O)CSCC(=O)Nc1ccccc1	CYP2C19 inhib 57.3
COc1ccc(/C=N/NC(=O)CCn2c3ccccc3c3ccccc32)cc1O	CYP2C9 inh 96.9, CYP2C19 inhib 94.4

Screening data from PubChem.
